# Results filed as inconclusive are left out. A structure can be active in one record and inactive in another. The source made the active and inactive calls. The calls were made as follows, unless noted: active = hit-call score of the fitted dose curve at least 0.9, where 1 is the maximum; inactive = score below 0.9.
# What was measured:
# [1] = molecular target: human Thyroid Receptor alpha (THRa1), THRA (gene 7067) (UniProt P10827); experiment: ATG_THRa1_TRANS: Attagene TRANS-FACTORIAL HepG2 Assay for human Thyroid Receptor alpha (THRa1) (AID 2283014; active = hit-call score of the fitted dose curve at least 0.9, where 1 is the maximum)
# human Thyroid Receptor alpha (THRa1), THRA (gene 7067), sequence (P10827 whole entry, looked up, the tested form may be a part): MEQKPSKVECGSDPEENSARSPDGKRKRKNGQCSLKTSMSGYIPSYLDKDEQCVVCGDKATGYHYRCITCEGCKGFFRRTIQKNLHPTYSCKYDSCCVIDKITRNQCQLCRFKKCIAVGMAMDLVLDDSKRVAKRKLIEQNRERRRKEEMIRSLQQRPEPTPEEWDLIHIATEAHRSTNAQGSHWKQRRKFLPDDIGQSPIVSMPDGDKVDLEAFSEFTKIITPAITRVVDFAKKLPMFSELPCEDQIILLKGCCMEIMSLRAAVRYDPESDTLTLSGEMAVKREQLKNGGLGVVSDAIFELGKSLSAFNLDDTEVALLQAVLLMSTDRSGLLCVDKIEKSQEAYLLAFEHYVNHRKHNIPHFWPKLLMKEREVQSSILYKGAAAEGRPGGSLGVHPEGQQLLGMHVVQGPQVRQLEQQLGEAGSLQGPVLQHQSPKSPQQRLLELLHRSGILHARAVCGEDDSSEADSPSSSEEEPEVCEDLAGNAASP
# Summary of the method: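 HepG2 cells transiently transfected with multiplexed GAL4-UAS reporter units for exogenous chimeric THRa1-Gal4; reporter mRNA measured 24 h after dosing by RT-PCR, 6-FAM labelling, HpaI digestion and capillary electrophoresis. Gain-of-signal fitted versus DMSO baseline.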
# [2] = read-out: Interleukin-1 alpha (IL1a), IL1A (gene 3552); experiment: BSK_BE3C_IL1a: BioMAP Diversity Plus: BE3C Assay for Interleukin-1 alpha (IL1a) Biomarker Activity (AID 2283016); settings: primary human bronchial epithelial cells; actives raise or lower the signal
# Summary of the method: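 BE3C primary human bronchial epithelium; cpd 24 h; IL-1a by ELISA; bidirectional fit vs DMSO; parallel SRB (0.1% SRB, 10% TCA fix, 560 nm) for cytotoxicity.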
# [3] = read-out: Monocyte Chemoattractant Protein-1 (MCP1), CCL2 (gene 6347); experiment: BSK_3C_MCP1: BioMAP Diversity Plus: 3C Assay for Monocyte Chemoattractant Protein-1 (MCP1) Biomarker Activity (AID 2283017); settings: primary human endothelial cells (HUVEC); actives raise or lower the signal
# Summary of the method: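 Primary human umbilical vein endothelial cells (3C system) were exposed to test chemical for 24 h, after which MCP-1 was quantified by ELISA. Activity was fitted bidirectionally against DMSO as negative control and baseline.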
# [4] = read-out: Monocyte Chemoattractant Protein-1 (MCP1), CCL2 (gene 6347); experiment: BSK_4H_MCP1: BioMAP Diversity Plus: 4H Assay for Monocyte Chemoattractant Protein-1 (MCP1) Biomarker Activity (AID 2283018); settings: primary human endothelial cells (HUVEC); actives raise or lower the signal
# Summary of the method: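 ELISA read-out of MCP-1 from human vascular endothelial primary cells taken at 24 hours after compound exposure. Activity was fitted in both directions relative to DMSO, which served as negative control.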
# [5] = read-out: Human Leukocyte Antigen - DR isotype (HLADR), HLA-DRA (gene 3122); experiment: BSK_3C_HLADR: BioMAP Diversity Plus: 3C Assay for Human Leukocyte Antigen - DR isotype (HLADR) Biomarker Activity (AID 2283019); settings: primary human endothelial cells (HUVEC); actives raise or lower the signal;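 also: ELISA of cell-surface HLA-DR on HUVEC 24 h after dosing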
# Summary of the method: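 Primary human umbilical vein endothelial cells (3C system) were dosed with compound and cell-surface HLA-DR was quantified by ELISA at 24 h. Activity was fitted bidirectionally against DMSO as negative control and baseline.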
# [6] = molecular target: human Retinoid X Receptor beta (RXRb), RXRB (gene 6257) (UniProt P28702); experiment: ATG_RXRb_TRANS: Attagene TRANS-FACTORIAL HepG2 Assay for human Retinoid X Receptor beta (RXRb) (AID 2283013; active = hit-call score of the fitted dose curve at least 0.9, where 1 is the maximum)
# human Retinoid X Receptor beta (RXRb), RXRB (gene 6257), sequence (P28702 whole entry, looked up, the tested form may be a part): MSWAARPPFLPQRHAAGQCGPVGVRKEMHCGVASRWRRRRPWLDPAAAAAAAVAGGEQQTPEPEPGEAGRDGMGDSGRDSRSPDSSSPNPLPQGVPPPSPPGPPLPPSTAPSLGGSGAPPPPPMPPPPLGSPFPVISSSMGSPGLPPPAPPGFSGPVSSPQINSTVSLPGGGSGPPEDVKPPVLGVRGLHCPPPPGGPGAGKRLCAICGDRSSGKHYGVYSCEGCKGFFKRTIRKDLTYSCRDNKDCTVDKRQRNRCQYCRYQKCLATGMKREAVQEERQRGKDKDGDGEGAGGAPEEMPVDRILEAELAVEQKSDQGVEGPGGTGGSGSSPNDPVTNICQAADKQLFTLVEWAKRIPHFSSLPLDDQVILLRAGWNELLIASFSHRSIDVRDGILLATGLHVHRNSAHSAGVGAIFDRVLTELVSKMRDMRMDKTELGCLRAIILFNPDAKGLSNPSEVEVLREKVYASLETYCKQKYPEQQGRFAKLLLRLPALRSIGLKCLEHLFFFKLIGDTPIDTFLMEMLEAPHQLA
# Summary of the method: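 Transfect HepG2 with GAL4-UAS multi-reporter constructs (chimeric NR-Gal4, TRANS format); dose compound 24 h; isolate RNA, RT-PCR, FAM primer extension, HpaI digest; quantify by capillary electrophoresis; positive direction vs DMSO.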
# [7] = read-out: E-selectin (Homo sapiens) (UniProt P16581); experiment: BSK_3C_Eselectin: BioMAP Diversity Plus: 3C Assay for Eselectin Biomarker Activity (AID 2283015); settings: primary human endothelial cells (HUVEC); actives raise or lower the signal;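 also: cell surface E-selectin protein quantified by ELISA 24 h after dosing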
# Summary of the method: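 Primary human umbilical vein endothelial cells (3C system) were dosed with chemical and cell-surface E-selectin measured by ELISA 24 h later. Bidirectional curve fitting used DMSO as negative control and baseline.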
# E-selectin (Homo sapiens), sequence (P16581 whole entry, looked up): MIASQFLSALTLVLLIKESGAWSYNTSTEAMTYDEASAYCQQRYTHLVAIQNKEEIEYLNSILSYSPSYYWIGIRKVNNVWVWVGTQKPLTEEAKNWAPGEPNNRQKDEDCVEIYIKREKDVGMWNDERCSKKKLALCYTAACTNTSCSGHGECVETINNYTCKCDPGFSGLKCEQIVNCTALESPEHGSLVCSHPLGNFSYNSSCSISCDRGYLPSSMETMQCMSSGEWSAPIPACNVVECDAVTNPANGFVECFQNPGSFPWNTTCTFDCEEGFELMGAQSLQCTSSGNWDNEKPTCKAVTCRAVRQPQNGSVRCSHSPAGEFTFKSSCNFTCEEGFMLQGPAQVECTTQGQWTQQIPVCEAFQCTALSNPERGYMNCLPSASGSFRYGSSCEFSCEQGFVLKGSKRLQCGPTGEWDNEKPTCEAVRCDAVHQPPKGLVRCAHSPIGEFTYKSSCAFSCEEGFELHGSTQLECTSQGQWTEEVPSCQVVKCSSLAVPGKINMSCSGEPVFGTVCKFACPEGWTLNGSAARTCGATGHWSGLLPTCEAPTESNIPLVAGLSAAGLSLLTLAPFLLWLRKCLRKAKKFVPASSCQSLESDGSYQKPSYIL
structure (smiles),measurement,setting,value
CN(C(=O)C(F)(F)C(F)(F)C(F)(F)F)[Si](C)(C)C,outcome,[1],inactive
same,outcome,[2],inactive
same,outcome,[3],inactive
same,outcome,[4],inactive
same,outcome,[5],inactive
NCC(F)(F)C(F)(F)C(F)(F)C(F)(F)C(F)(F)C(F)(F)C(F)(F)C(F)(F)F,outcome,[6],inactive
same,outcome,[1],inactive
same,outcome,[7],inactive
same,outcome,[2],inactive
same,AC50,[3],0.57 µM (active)
same,outcome,[3],inactive
same,outcome,[4],inactive
same,outcome,[5],inactive
C#CC(O)CCC (stereo not drawn),outcome,[6],inactive
Brc1nc2ccccc2s1,outcome,[2],inactive
same,outcome,[3],inactive
same,outcome,[4],inactive
OCC(F)(F)C(F)(F)C(F)(F)CO,outcome,[2],inactive
same,outcome,[3],inactive
same,outcome,[4],inactive
CCC(Cc1c(I)cc(I)c(N)c1I)C(=O)O (stereo not drawn),outcome,[1],inactive
CCN(CC)c1ccc(N=Nc2ccccc2)cc1,outcome,[6],inactive
same,outcome,[1],inactive
same,AC50,[2],20 µM (active)
same,AC50,[3],30.6 µM (active)
same,AC50,[4],13.2 µM (active)
CCCCCCCCCCCCC[N+](C)(C)Cc1ccccc1,outcome,[6],inactive
same,outcome,[1],inactive
O=C1c2ccccc2C(=O)c2c(Cl)cccc21,AC50,[6],28.4 µM (active)
same,outcome,[1],inactive
CCCCCCCCCCCCCCCCC,outcome,[6],inactive
OCC(F)(F)C(F)(F)C(F)(F)C(F)(F)C(F)(F)C(F)(F)CO,outcome,[7],inactive
same,outcome,[2],inactive
same,outcome,[3],inactive
same,outcome,[4],inactive
same,outcome,[5],inactive
OCC(F)(F)C(F)(F)C(F)(F)C(F)(F)C(F)(F)C(F)(F)C(F)(F)C(F)(F)CO,AC50,[2],30 µM (active)
same,outcome,[2],inactive
same,outcome,[3],inactive
same,outcome,[4],inactive
CC(C)Nc1ccc(NC(C)C)c2c1C(=O)c1ccccc1C2=O,outcome,[6],inactive
same,outcome,[1],inactive
OCCC(O)CO (stereo not drawn),outcome,[6],inactive
same,outcome,[1],inactive
OCCCCC(F)(F)C(F)(F)C(F)(F)C(F)(F)F,outcome,[2],inactive
same,outcome,[3],inactive
same,outcome,[4],inactive
same,outcome,[5],inactive
